In ChEMBL document CHEMBL4513216, “Probing the Open Global Health Chemical Diversity Library for Multistage-Active Starting Points for Next-Generation Antimalarials” (ACS Infect Dis, 2020):
The campaign covered roughly 69,000 compounds. About 8,600 (12%) showed an effect of 50% or more. The entries come from a sample that favours strong results as a whole.

These compounds were tested on Plasmodium berghei (assay: Screen against P. berghei liver stage (PbLuc), transformed with Luciferase, at 10uM). Details: tested at 10 uM.
Type: functional, HepG2

Compound | INHIBITION [%]
CN(Cc1nnc2ccccn12)C(=O)CC1CCCCC1 | 10.7
Cc1cc2c(=O)n3c(nc2s1)CCN(C(=O)c1ccncc1)CC3 | 19.9
COc1ccc(F)c(-c2ccnc(N)c2)c1 | 1.95
CS(=O)(=O)NCC1CCCN(C(=O)CCCc2ccccc2)C1 (configuration not stated) | -0.18
CCNC(=O)c1ccc2c(c1)nc1n2CCN(C(C)C)C1 | -17.2
Cc1cc(N2CCC(n3cc(CN4CCSCC4)nn3)CC2)ccn1 | 30.9
Cc1ccc(C(=O)N2CCSCC2)cc1N1CCNC1=O | 48.5
CNC(=O)c1cc2c(nc1N(C)C)CCN(c1ncc(F)cn1)CC2 | 50.3
Cc1cc(CC(C)NC(=O)COc2ccc(F)cc2F)[nH]n1 (configuration not stated) | 40.6
CN1CCN(C2CCN(CC(O)c3ccccc3F)CC2)C1=O (configuration not stated) | 17.065
Cc1nnc(CNCC2(O)CCCN(Cc3ccc(F)c(F)c3)C2=O)[nH]1 (configuration not stated) | -1.33
CC(NC(=O)c1ccoc1)c1ccc2c(c1)CCC(=O)N2 (configuration not stated) | -6.14
O=C(NC1CC1)C1CN(c2nc3ccccc3s2)CCN1 (configuration not stated) | 65.6
Cc1cc(C)cc(OCn2ccc(C(=O)O)n2)c1 | 39.1
CSCCC(=O)N1CCCC(c2ncc[nH]2)C1 (configuration not stated) | -8.66
O=C(NCc1nncn1C1CC1)c1ccccc1OCC1CC1 | 25.6
CN1CCC2(C=C(C(=O)N3CCCC3)c3ccccc32)CC1 | 26.4
NC(=O)NC(CC(=O)N1CCc2sccc2C1)c1cccc(Br)c1 (configuration not stated) | 14.9
COc1ccc(-c2csc3c2c(N)nc(=O)n3CCCN(C)C)cc1 | 60.1
CC(=O)Nc1ccc(SCC(=O)NCC2CCCO2)nn1 (configuration not stated) | -4.83
CN(C(=O)CNC(=O)CC(C)(C)C)C1CCN(c2ccccn2)CC1 | -11.5
CN1C(=O)CO[C@H]2CCN(C(=O)Cc3ccc4c(c3)CCCC4)CC[C@@H]21 | 10.65
CN1CC2(CCN(C(=O)Cn3ncc4ccccc4c3=O)CC2)OC1=O | 36.3

Compound | INHIBITION [%]
CCOC(=O)c1sc2ccsc2c1CNC(=O)COC | 19.933
Cc1ccc([C@]2(O)CC[C@H]3CN(Cc4cccc(F)c4F)C[C@H]32)nc1 | 15.9
Cc1cccc(NC(=O)N2CCCn3cnc(CN4CCCC4)c3C2)c1 | 15.1
COc1cccc(SCC(=O)N2CCCC(N3CCCC3=O)C2)c1 (configuration not stated) | 15.5
O=C(O)CSc1nccc(-c2ccc3c(c2)OCO3)n1 | 8.51
CNCc1nc(-c2ccc3c(c2)OCO3)c[nH]1 | 8.4
NC(=O)CCn1cc(CNCCCc2ccncc2)c2ccccc21 | -71.1
COC(=O)COc1ccc(-c2noc(C3CCCO3)n2)cc1 (configuration not stated) | 8.59
COCC(=O)Nc1ccc(N2CCC(OC)CC2)c(C(F)(F)F)c1 | 30.3
O=c1oc(-c2ccc(F)cc2)nn1CC1CCCCO1 (configuration not stated) | 59.3
O=C(c1ccccc1C1CCNC1)N1CCC(N2CCC(O)CC2)CC1 (configuration not stated) | 11.5
CNc1cc(N2CCCC2CNCc2ccc(C)o2)ncn1 (configuration not stated) | -0.448
CC(C)c1nc(C2CCCN2CCNS(C)(=O)=O)no1 (configuration not stated) | 23.8
CC(C)Cc1noc(CN2CCN(c3nccs3)CC2)n1 | -22.6
CN(CCS(=O)(=O)c1cc(Cl)ccc1Cl)CC(=O)Nc1cccc(F)c1 | 59.4
Cn1cccc1C(CNC(=O)c1ccc(F)cc1F)N1CCCCCC1 (configuration not stated) | 34.7
COc1ccc(CN(C)C(=O)CCC(=O)c2cccs2)c(OC)c1OC | 50.1
Cc1ccc(C)c(CN(C)Cc2nnc3ccccn23)c1 | 9.45
O=C(CCC1CCCO1)N1CCc2nc(-c3cnccn3)nc(O)c2C1 (configuration not stated) | -22.6
Cc1cc(CN(C)CC(c2cccs2)N2CCOCC2)on1 (configuration not stated) | -48.4
CCC(C)N(Cc1ccsc1)C(=O)c1ccc(CO)cc1 (configuration not stated) | 2.7
Oc1cc(CN2CCC(O)(Cn3ccnc3)CC2)nc2ccc(F)cc12 | 62.8
CCCc1cc(=O)n(CC(=O)NCCOC)c(-n2nc(C)cc2C)n1 | 28.7

Compound | INHIBITION [%]
CC(C)c1noc(C(C)N2CCN(Cc3nc4ccccc4[nH]3)CC2)n1 (configuration not stated) | 53.3
CN(CCc1ccccn1)C(=O)C(O)c1cc(Cl)cc(Cl)c1 (configuration not stated) | 10.1
Cc1cc(C)n(-c2ccc(CNCc3cccc(C#N)c3)cn2)n1 | -12.63
Cc1ccc(C(=O)N2CCCC(n3cccn3)C2)cc1S(C)(=O)=O (configuration not stated) | 23.95
Cc1nnc(C2CCN(c3ncccn3)CC2)o1 | 25.8
Cc1ccc(S(=O)(=O)n2ccn(C(=O)COc3ccccc3)c2=O)cc1 | 44.1
Cc1ccccc1N1CCCN(C(=O)CCc2nncn2C)CC1 | 49.3
CCCC(C)NCc1cccnc1N1CCN(c2ccccn2)CC1 (configuration not stated) | 50.7
COCc1nc(CNc2cc(C)on2)cs1 | 51.7
COc1cc(C(=O)NS(=O)(=O)c2cncc(Br)c2)cc(Cl)c1OC | 5.23
NC(=O)C1CCCN(c2ccc(CNC(=O)c3csnn3)cc2)C1 (configuration not stated) | 44.1
CCN1CCCN(C(=O)c2cnc(OC(C)C)c(Cl)c2)CC1 | 60.1
Cc1ccn(-c2ccccc2NCc2ccccn2)n1 | 2.37
COCc1noc(-c2ccc(N(C)Cc3cc(C)no3)nc2)n1 | 33.5
CN(C)c1ncc(C(=O)N2C[C@H]3CC(Oc4ccccc4)C[C@H]3C2)cn1 (some centres not stated) | 2.35
CN(Cc1cnn(C)c1)C(=O)c1ccc(=O)n(Cc2ccccc2)n1 | 0.164
Cc1nc(C2CCCN(C(=O)c3scnc3C)C2)no1 (configuration not stated) | 18.1
Cc1noc(C)c1CN(C)C(=O)Nc1cnn(CC2CCCO2)c1 (configuration not stated) | 18.4
CC(C(=O)NCCOc1ccccc1)n1cncn1 (configuration not stated) | 2.97
CC(C)c1nn(C)c(Cl)c1CNC1CCOc2ccccc21 (configuration not stated) | 53.3
COc1ccc(CN(C)Cc2c(C)noc2C)c(Cl)c1OC | 14.3
